Assay outcomes (PubChem BioAssay)
Rows were chosen to be rich in hits. Some 2.5% of all compounds tested hit in one or more screens of this group.
D2 antagonist: D2 dopamine receptor (human) antagonism; AID 485344; actives 2% (n = 340,000); HEK293 TREx D2 cells, calcium flux, dopamine EC80; inhibition, % at 10 µM; P14416; in the data active = inhibition above about 30%; inactive = below that, where a call was filed; also: 0% is about no effect
Target sequence (P14416 whole entry, looked up): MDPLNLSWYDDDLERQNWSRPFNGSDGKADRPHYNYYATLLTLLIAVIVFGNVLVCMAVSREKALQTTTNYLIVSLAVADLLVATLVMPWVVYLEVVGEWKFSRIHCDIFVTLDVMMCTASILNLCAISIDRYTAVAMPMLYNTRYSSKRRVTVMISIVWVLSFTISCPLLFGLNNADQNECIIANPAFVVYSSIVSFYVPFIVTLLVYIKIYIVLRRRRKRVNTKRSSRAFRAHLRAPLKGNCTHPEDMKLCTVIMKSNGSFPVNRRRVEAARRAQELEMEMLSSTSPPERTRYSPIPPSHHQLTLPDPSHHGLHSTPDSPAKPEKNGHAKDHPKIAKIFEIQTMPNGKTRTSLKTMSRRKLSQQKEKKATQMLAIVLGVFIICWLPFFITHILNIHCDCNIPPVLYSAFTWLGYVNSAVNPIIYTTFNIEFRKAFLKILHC
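Dopamine at EC80 is the agonist stimulus; test compounds precede it by 180 s. Calcium flux read kinetically in a force-coupled, inducible HEK293 T-REx D2 cell line.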
D2 ag-1: D2 dopamine receptor (human) agonism. P14416. HEK293 T-REx D2 cells, calcium flux agonist mode. activation, % at 2 µM. actives 0.53% (n = 340,000). AID 485358;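 active = activation over 3 SD above normal in the single-dose calcium agonist read, cut at about 30% in these data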; also: 0% is about no effect
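Calcium-flux readout, 1 cycle/sec over 180 s following compound pin transfer, in inducible HEK293 Trex D2 cells (force-coupled); dopamine controls included. Positive calcium responses during this window marked compounds as potential agonists.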
Apoferritin bind: binds horse apoferritin like a general anesthetic; P02791; apoferritin/1-aminoanthracene competitive binding, fluorescence; Potency, µM (titrated, usually from 77.5 µM), without a hit: top-dose activity change, negative = displacement, most hits filed as inhibitors; actives 0.074% (n = 350,000); also: potency is read from the fitted curve at half-maximal effect; % is scaled to controls: 0 for no effect and ±100 for the full control effect; nearly all actives have a fitted effect of over 20% in size
Target sequence (P02791 2-175 limits assumed): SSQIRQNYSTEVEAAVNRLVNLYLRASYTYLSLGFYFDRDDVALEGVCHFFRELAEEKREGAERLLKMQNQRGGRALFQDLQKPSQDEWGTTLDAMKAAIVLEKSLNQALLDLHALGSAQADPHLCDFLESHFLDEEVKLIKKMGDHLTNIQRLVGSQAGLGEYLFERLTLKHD
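Probe: 1-aminoanthracene (50% saturated, PBS). Protein: horse-spleen apoferritin, 10 uM. Incubation: 10 min, room temperature. Detection: 380 nm excitation, 535 nm emission. Analysis: normalized response, four-parameter Hill.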
D2 PAM-1: human D2 receptor positive allosteric modulation. P14416. DiscoveRx D2 beta-arrestin cells, luminescence, 90 min; 100% = 57 uM dopamine signal. potentiation, % (no concentration beside the values). actives 0.23% (n = 360,000). AID 624464; in the data active = potentiation above about 50%; inconclusive = mostly about 30% to 49%
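D2 cells co-treated with compound plus 50 nM dopamine (EC20) for 90 min at 37 deg C to detect potentiation. Beta-arrestin recruitment was read as enzyme-fragment luminescence after 1 h at ambient temperature. Full response was set by 57 uM dopamine.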
D2 PAM-2: D2 dopamine receptor (human) potentiation | actives 0.34% (n = 340,000) | potentiation, % at 10 µM | HEK293 T-REx D2, calcium flux, EC20 dopamine potentiation | P14416 | AID 485347;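 active = potentiation over 3 SD above the plate norm, cut at about 30% in these data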; also: 0% is about no effect
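Tetracycline-induced Hek293 Trex D2 cells, force-coupled to calcium, loaded with no-wash calcium dye. Compound added with 180 s kinetic read for agonism, then EC20 dopamine and a further 180 s read for potentiation.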
D2 ag-2: agonists of human D2 dopamine receptor (beta-arrestin); DiscoveRx PathHunter D2 beta-arrestin, luminescence, 90 min; 100% = 57 uM dopamine signal; activation, % (no concentration beside the values); actives 0.084% (n = 360,000); AID 624465; in the data active = activation above about 40%; inconclusive = between about 15% and that limit
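Agonist mode: compounds alone added to overnight-plated D2 PathHunter cells for 90 min at 37 C, with 57 uM final dopamine (EC100) defining full response. Beta-arrestin recruitment detected by chemiluminescent reagent, read after 1 h at ambient temperature.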
D3 ag: confirmation of human D3 dopamine receptor agonists, beta-arrestin; shares compounds with D2 ag-1; DiscoveRx D3 beta-arrestin cells, luminescence, 90 min; Potency, µM (doses to about 76.9 µM), inactives show at the highest dose activation, hits mostly activators; actives 4% (n = 2,300);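 also: potency is read from the fitted curve at half-maximal effect; 100% = dopamine control response; nearly all actives have a fitted effect of over 70% in size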
D2 ag-3: D2 receptor agonism, beta-arrestin counterscreen. shares compounds with D2 ag-1. DiscoveRx PathHunter D2 beta-arrestin, luminescence, 90 min; response scale: percent relative to full dopamine signal. Potency, µM (doses to about 76.9 µM), for the others: at the top dose activation, most hits filed as activators. actives 5.9% (n = 2,300); also: potency is read from the fitted curve at half-maximal effect; % of control where 0% means no effect; nearly all actives have a fitted effect of over 70% in size
Numbers without * were called inactive; ? = inconclusive; . = not tested or not shown. Unless noted, calls follow the shape of the dose curve; as a rule, active = well fitted curve in the direction sought with a large enough effect; inconclusive = small, poorly fitted or top-dose-only effect, or another doubt; inactive = no such curve, though single readings can be large; an effect the other way counts as inactive or inconclusive.

SMILES | D2 antagonist | D2 ag-1 | Apoferritin bind | D2 PAM-1 | D2 PAM-2 | D2 ag-2 | D3 ag | D2 ag-3
COc1cccc(OC)c1OCC(O)CN1CCN(c2ccccc2)CC1 (stereo unspecified) | 115* | 78* | -3% | -31 | -24 | ? | ? | ?
Cc1cc(NC(=O)c2ccc(Cn3cc([N+](=O)[O-])cn3)o2)no1 | . | . | -1% | -5 | . | -1 | . | .
O=C(COc1cccc(F)c1)NNC(=O)Cc1ccc(S(=O)(=O)N2CCOCC2)s1 | -29 | 0 | . | -3 | 10 | 13 | 0% | -2%
COC(=O)CSC1=C(C#N)C(c2ccc(Cl)cc2)C(C(=O)OC)C(=O)N1 (stereo unspecified) | -14 | 1 | -17% | -4 | -5 | 1 | . | .
CCOC(=O)C1CCN(C(=O)CCNS(=O)(=O)c2cc(Br)cnc2N)CC1 | -11 | -1 | -2% | -1 | 1 | 1 | . | .
COC(=O)c1ccc(Oc2ccc(C(C)(C)C)cc2)c([N+](=O)[O-])c1 | 23 | 0 | -18% | -9 | 16 | 0 | . | .
O=C(CCN1CCN(c2ccccc2F)CC1)Nc1ccccc1Cl | 88* | 70* | -5% | -10 | -24 | -1 | -3% | 21%
OC(CNCC1COc2ccccc2O1)COc1ccccc1F (stereo unspecified) | 96* | 78* | -14% | -16 | -36 | 0 | 17% | 10%
Cc1ccsc1CN1CCN(c2ccccn2)CC1 | 77* | 79* | -8% | ? | -24 | 50* | ? | 2.5µM*
O=C(COc1cccc(C(F)(F)F)c1)NNC(=O)Cc1ccc(S(=O)(=O)N2CCOCC2)s1 | 28 | 0 | . | -6 | -5 | 8 | . | .
CCCc1nc2sc3c(N4CCCCC4)ncnc3c2c2c1CCCC2 | . | 2 | -8% | . | -10 | . | . | .
CC(Sc1ccccc1)C(=O)N1CCN(S(=O)(=O)c2ccccc2)CC1 (stereo unspecified) | 12 | 0 | -9% | -23 | 3 | 5 | . | .
CCC(=O)N1C(Cc2ccccc2)COC1(C)C (stereo unspecified) | -3 | 41* | 4% | -4 | -18 | -3 | -8% | -5%
CC(=O)c1cccc(NC(=O)N2CCC(NC(=O)C3CCCCC3)CC2)c1 | -3 | 0 | -10% | -9 | -22 | -5 | . | .
CN(Cc1ccccc1)C(=O)c1ccc(NC(=O)Cc2cccc(NC(=O)C3CCN(C(=O)C4CCC4)CC3)c2)cc1 | -6 | 1 | . | -7 | 9 | 2 | -1% | -2%
C/C(=N\NC(=O)c1nnn(-c2nonc2N)c1-c1ccc2c(c1)OCO2)c1ccccc1 | -58 | 10 | -14% | 4 | 24 | -4 | -8% | -7%
Cn1c(CCN2CCCC2)nc2cc(NS(=O)(=O)c3ccc(Cl)cc3)ccc21 | 3 | 0 | -11% | -28 | -6 | 1 | . | .
O=C1C(=Cc2ccncc2)CCCc2ccccc21 | . | . | . | -10 | . | -4 | . | .
Cc1cccc(N2CCN(CC(O)COc3ccccc3)CC2)c1 (stereo unspecified) | . | . | . | -17 | . | 3 | . | .
Cc1ccc(S(=O)(=O)NCCC(=O)Nc2ccc(C)cc2C(=O)c2ccccc2)cc1 | 18 | -1 | 4% | -1 | -7 | -6 | -4% | -5%
COc1ccc(C(=O)NNC(=O)Cc2ccc([N+](=O)[O-])cc2)cc1 | -13 | 42* | -2% | -11 | -21 | 0 | 1% | -2%
Cc1ccc(C)c(CN2CCN(c3ncccn3)CC2)c1 | 60* | 75* | 0% | 5 | -28 | 53* | 0% | ?
COc1ccc(N2CCN(CCCn3cnc4c(SC)ncnc43)CC2)cc1 | . | . | . | . | . | -2 | . | .
C/C(=N\NC(=O)c1nnn(-c2nonc2N)c1-c1ccc2c(c1)OCO2)c1ccc(C)cc1 | 14 | 16 | -18% | -4 | 8 | -1 | -4% | -1%
O=C(Oc1ccccc1C(=O)N1CCOCC1)c1ccccc1 | -2 | 1 | 2% | 1 | -3 | 0 | . | .
SMILES | D2 antagonist | D2 ag-1 | Apoferritin bind | D2 PAM-1 | D2 PAM-2 | D2 ag-2 | D3 ag | D2 ag-3
O=C(NCc1n[nH]c(=O)c2ccccc12)C1CC(=O)N(c2ccc(Cl)cc2)C1 (stereo unspecified) | -14 | 5 | . | 5 | -7 | -2 | -18% | -3%
C=CCn1c(CCNC(=O)c2ccco2)nc2ccccc21 | 8 | 0 | -2% | 2 | -2 | -5 | . | .
COc1ccccc1C(=O)Nc1ccnn1C1CCN(CCCc2ccccc2)CC1 | 33* | 24 | -12% | -29 | -10 | 2 | -7% | 11%
CN(C(=O)CSc1nnc(NCc2ccccc2)s1)C1CCS(=O)(=O)C1 (stereo unspecified) | -6 | 2 | -3% | -4 | -3 | -3 | . | .
CC(C)CCOc1cccc(OCC(=O)Nc2ccncc2)c1 | -2 | 0 | ? | -2 | 0 | 2 | . | .
O=C(O)/C(=C\c1cccc(O)c1)c1ccc(S(=O)(=O)N2CCCC2)s1 | 42* | 25 | . | 6 | -5 | 0 | -5% | 8%
COc1cccc(CNC(=O)CCCNC(=O)c2ccc(Cl)cc2)c1 | 2 | -1 | -12% | -9 | -5 | 1 | . | .
CCOc1ccccc1N1CCN(Cc2c(C)n(C)n(-c3ccccc3)c2=O)CC1 | 85* | 31* | -4% | -7 | -25 | -3 | -10% | 1%
OC(COCC1COc2ccccc2O1)CN1CCN(c2ccccc2F)CC1 (stereo unspecified) | 84* | 60* | -13% | -10 | -23 | 7 | ? | ?
Cc1ccc(/C=C/c2onc(C)c2S(=O)(=O)N2CCC(C(=O)NCc3ccc(N(C)C)cc3)CC2)cc1 | . | . | -11% | . | -1 | . | . | .
Oc1ccc(Br)cc1C=Nc1ccc2c3c(cccc13)CC2 | 15 | 8 | -7% | -28 | 3 | -10 | -2% | -12%
Cc1ccc2[nH]c(=O)c(CN(C(=O)c3cccc([N+](=O)[O-])c3)C(C)C)cc2c1 | -4 | 50* | -12% | -3 | -34 | 0 | -4% | 0%
CCOC(=O)C1(CCOC)CCN(Cc2cccc(OCc3ccccc3)c2)CC1 | 37* | 63* | -8% | -4 | -20 | 1 | 0% | 25%
O=C(c1ccco1)N1CCN=C1SCc1c(F)cccc1Cl | -8 | 37* | ? | -28 | -10 | -2 | -15% | -1%
CN(C)c1ccc(C(=O)/C=C/c2cccnc2)cc1 | . | . | -15% | -13 | . | -3 | . | .
